Source: PubChem BioAssay AID1220 (Sanford-Burnham Center for Chemical Genomics, 2008)
The whole screen tested about 190,000 compounds, of which about 1,300 (0.68%) were called active. This is one part of a sample in which actives are shown more often than they occur. Rule as the data show it: active = inhibition above about 50%; inactive = the rest.

biological target: Mannose-6-phosphate isomerase (Homo sapiens) (UniProt P34949); assay: human PMI inhibitors, high substrate, primary screen, biochemical, fluorescence intensity, high mannose 6-phosphate (AID 1220); settings: recombinant PMI enzyme, coupled fluorescence intensity; at 20 µM; stronger effect = higher value
Sequence (P34949 whole entry, looked up): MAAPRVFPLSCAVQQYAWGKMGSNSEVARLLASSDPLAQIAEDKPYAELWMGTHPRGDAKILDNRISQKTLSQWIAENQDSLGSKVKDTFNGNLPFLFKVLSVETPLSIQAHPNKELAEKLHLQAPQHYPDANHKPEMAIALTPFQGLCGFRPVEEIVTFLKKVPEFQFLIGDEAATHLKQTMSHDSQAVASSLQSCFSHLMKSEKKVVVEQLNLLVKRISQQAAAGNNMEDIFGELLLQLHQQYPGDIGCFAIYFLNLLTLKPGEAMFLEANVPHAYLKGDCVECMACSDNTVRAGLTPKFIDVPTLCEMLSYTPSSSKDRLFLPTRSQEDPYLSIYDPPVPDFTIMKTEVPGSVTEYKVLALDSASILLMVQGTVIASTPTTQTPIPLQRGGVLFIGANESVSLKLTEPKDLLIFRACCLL

inhibition, active:
CCCN1CCCc2cc(CN)ccc21 50.4%
O=C(COc1cccnc1[N+](=O)[O-])NCc1ccco1 65.7%
CCCNS(=O)(=O)c1ccc(CCC(=O)Nc2ccc3c(c2)OCCO3)cc1 50.1%
COc1cccc(C2=NOC(C(=O)NC3CCCCC3)C2)c1 (centres undefined) 53.2%
COc1cccc(-n2c(C)c3c(OC)cccc(=O)c3c2C)c1 61%
CCOC(=O)c1cc2c(ccn2C)n1CC(=O)N1C(C)CCCC1C (centres undefined) 52%
CCCC(=O)NC(c1ccc(N(C)C)cc1)c1c(O)ccc2ccccc12 (centres undefined) 54.8%
O=C(c1ccccc1F)N1CCN(c2ccc([N+](=O)[O-])c3cccnc23)CC1 58.4%
CCCCn1c(NC(=O)c2ccccc2Cl)c(C#N)c2nc3ccccc3nc21 53.7%
CCOC(=O)COc1ccc2ccccc2c1/C=C/[N+](=O)[O-] 54.6%
O=C(/C=C\c1ccccc1)Oc1cccc2cccnc12 51.9%
CC(=O)c1ccccc1OC(=O)CCN1C(=O)C2C3C=CC(C4CC34)C2C1=O (centres undefined) 59.3%
Cc1cc(O)ccc1N=Cc1c(C(F)(F)F)[nH][nH]c1=O 62.2%
CCN(CC)c1ccc(/C=N/N=C(N)N)c(O)c1 64%

inhibition, inactive:
O=C(CCn1c(=O)sc2ccccc21)NCc1cccs1 -0.4%
Cc1c(C(=O)Oc2cccc3cccnc23)cccc1[N+](=O)[O-] 36.1%
Cc1cc(Nc2ccc(F)cc2Cl)n2ncnc2n1 16.6%
Cc1cc(NC(=O)c2ccc(Cl)cc2)n(CCOC(=O)c2ccc(Cl)cc2)n1 10.6%
COc1ccc(-n2cc(CNCCCn3ccnc3)c(-c3ccccc3Cl)n2)cc1 1.9%
Cc1cc2nnc(SC3CCCCN(C(=O)c4ccc(F)cc4)C3=O)n2c2ccccc12 (centres undefined) 3%
COc1ccc(-n2ccnc2SCC(=O)NCc2ccco2)c(OC)c1 5.5%
CCOC(=O)Cc1csc(NC(=O)c2cc(=O)c3ccccc3o2)n1 -6.1%
COc1ccc(/C=N/NC(=O)c2nn(-c3ccc(C)c(C)c3)c(=O)c3ccccc23)cc1 22.6%
Cc1ccc(Nc2nnc(SCc3cc(=O)n4ccsc4n3)s2)c(C)c1 8.6%
O=C(O)COc1ccc(/C=N/n2cnc3scc(-c4cccs4)c3c2=O)cc1 -8.8%
NNC(=O)COc1cccc2cccnc12 -9.1%
CCN(CC)S(=O)(=O)c1cccc(C(=O)OCC(=O)NC(C)c2ccccc2)c1 (centres undefined) -2.8%
O=C(O)C1=C[C@@H](c2ccc(C(F)(F)F)cc2)C[C@@H](OCc2ccc(CO)cc2)O1 -0.6%
CCOc1ccc(N(C(=O)C2CCCO2)C2C=CS(=O)(=O)C2)cc1 (centres undefined) -4.8%
Nc1ncc(Br)cc1N=Cc1ccccc1 24.6%
CCCCc1ccc(-n2nnnc2SCC(=O)Nc2cc(OC)c([N+](=O)[O-])cc2C)cc1 10.1%
O=C(Oc1cccc2cccnc12)c1cccc(-n2cnnn2)c1 27.9%
Clc1ccc(-c2nnc3n2CCCCS3)cc1 -8.4%
c1ccc(CCn2nnnc2C(c2cccnc2)N2CCN(c3nc4ccccc4s3)CC2)cc1 (centres undefined) 15.2%
S=C(c1ccc2c(c1)OCO2)N1CCCC1 7.1%
CCS(=O)(=O)N1Cc2ccccc2CC1C(=O)Nc1ncc(C)s1 (centres undefined) -7.1%
COc1cc(CNc2ccc(N3CCOCC3)cc2)cc(Br)c1OC 9.3%
Cc1cccc(N=C2NC(=O)c3cc([N+](=O)[O-])ccc32)c1 0.2%
CC(C)(C)c1cc2cccnc2n1Cc1cccc(Cl)c1 1.9%
CC(C)(C)NCc1cc2ccccc2[nH]c1=O 6.8%
COc1ccc(N2CC(NC(=O)Nc3ccccc3)CC2=O)cc1 (centres undefined) -16.3%
COc1ccc(Oc2ccccc2C#N)cc1 4.7%
CCCCN(C(=O)NC(=O)Nc1cccc(C)c1C)S(C)(=O)=O -3.7%
CNC[C@H](O)c1cccc(O)c1 -2.7%
N#Cc1cc2c(nc1SC1CC(=O)N(c3ccccc3)C1=O)CCC2 (centres undefined) 35.2%
CCCSc1cc(=O)n(-c2ccc(F)cc2)nc1C(=O)OCC -6%
CC1Oc2ccccc2C=C1/C=C1/SC(N2CCOCC2)=NC1=O (centres undefined) 26.6%
CN1C(=O)CC(C(=O)O)SC1=Nc1ccc(F)cc1 (centres undefined) -4.1%
COc1cc(NC(=O)Cn2cnc3ccccc3c2=O)c(OC)cc1Cl 14.9%
CCc1ccc(N2CC(C(=O)N/N=C/c3cc([N+](=O)[O-])ccc3O)CC2=O)cc1 (centres undefined) -15.8%
Cc1cc2c(C)cc(=O)oc2c2c1NCCC2 12.6%
Cc1c(Cl)cccc1NC(=S)Nc1ccccn1 3.2%
O=c1cc(C(F)(F)F)nc(-c2ccccc2)[nH]1 0.9%
COc1ccc(CC(=O)Nc2cccc(SC)c2)cc1 1.7%
CCn1cc(C(=O)NCCCN2CCN(C)CC2)c(=O)c2cc(S(=O)(=O)N3CCc4ccccc4C3)ccc21 -2.9%
Cc1cc(NCCCn2ccnc2)n2nc(-c3ccc(F)cc3)cc2n1 -14.3%
Cc1nn(Cc2c(F)c(F)c(F)c(F)c2F)c(C)c1NC(=O)c1ccc(COc2cc(Cl)ccc2Cl)cc1 0.7%
C=CCN(C(=O)CCC(=O)Nc1cc(C)on1)C(C(=O)NC1CCCC1)c1cccnc1 (centres undefined) 12.1%
O=C(Nc1ccc(N2CCOCC2)cc1)c1ccccc1SCC(=O)N1CCCC1 4.1%
O=C(O)c1cccc(N2C(=O)c3cccc(Oc4ccc(Cl)cc4)c3C2=O)c1 -8.6%
NC(=O)C1=C[C@H](c2ccc(C(F)(F)F)cc2)C[C@H](OCc2ccc(CO)cc2)O1 43.9%
O=C(O)CCCCCNS(=O)(=O)c1cccc2c1C(=O)c1ccccc1C2=O 31.4%
Cc1cc2cc(NC(=O)c3ccco3)ccc2[nH]1 10.8%
Cc1ccc(NC(=S)Nc2ccc3cn[nH]c3c2)cc1C 15.4%
